{
  "source": "PubChem BioAssay AID1117361",
  "about": "(Southern Research Institute, 2015)",
  "note": "The whole screen tested about 3,600 compounds, of which about 900 (25%) were called active. The rule behind the calls is not given here. The list is a sample of the results. A call without a number means that no potency is given here. Potency and affinity values are given separately.",
  "data": [
    {"molecular_target": "Protein Tat (Human immunodeficiency virus type 1 group M subtype B (isolate HXB2)) (UniProt P04608)", "test": "inhibitors of Tat binding to TAR RNA, dose response, counter-screen for Vif-APOBEC3G degradation inhibitor project, biochemical, fluorescence polarization, FAM-labeled TAR RNA (AID 1117361)", "conditions": "outcome: at 100 µM (top of the series) unless noted; series mostly up to 100 µM", "values": [
      {"smiles": "CCC(C)NS(=O)(=O)c1ccc(S(=O)(=O)N(CC(=O)Nc2ccccc2)CC2CCCO2)cc1", "note": "(configuration not stated)", "outcome": "inactive"},
      {"smiles": "COc1ccccc1S(=O)(=O)Cc1ccc(C(=O)N2CCN(c3ccccn3)CC2)o1", "outcome": "inactive"},
      {"smiles": "CCN1CCN(CCCNC(=O)c2ccc3c(c2)NC(=O)c2ccccc2S3)CC1", "outcome": "inactive"},
      {"smiles": "CC1(C)CC(=O)C2=C(C1)N(Cc1ccc(F)cc1)C(=O)C2(NC(=O)c1cccnc1)C(F)(F)F", "note": "(configuration not stated)", "outcome": "inactive"},
      {"smiles": "CC(=O)Nn1cc2c(=O)n(C)c(=O)n(C)c2c1", "outcome": "inactive"},
      {"smiles": "CCN(CC)CCN1C(=O)c2ccccc2NC1c1ccc(N(C)C)cc1", "note": "(configuration not stated)", "outcome": "inactive"},
      {"smiles": "COc1cc(NC(=O)c2cc3nc(C)cc(C)n3n2)c(OC)cc1Cl", "outcome": "inactive"},
      {"smiles": "Cc1ccc2c(c1)c(CC(=O)Nc1ccc(C)c(F)c1)c(C(=O)O)n2C", "outcome": "inactive"},
      {"smiles": "Nc1ccc(-c2nc3cc(N)ccc3n2CCO)cc1", "outcome": "inactive"},
      {"smiles": "COc1ccc(S(=O)(=O)NCc2ccccn2)c(Cl)c1Cl", "outcome": "inactive"},
      {"smiles": "CCN(CC)CCNC(=O)CCn1c(=S)[nH]c2cc3c(cc2c1=O)OCO3", "outcome": "inactive"},
      {"smiles": "C=CCn1cc(-c2ccccc2)cc(C#N)c1=O", "outcome": "inactive"},
      {"smiles": "Cc1ccc(CSc2nc3c(c(N(C)C)n2)CCCC3)cc1", "outcome": "inactive"},
      {"smiles": "CCN(CC)CCCNC(=O)CSc1nc(-c2cccs2)cc(C(F)(F)F)n1", "outcome": "inactive"},
      {"smiles": "COC(=O)/C=c1\\sc2n(c1=O)C(C)=CC(C)(C)N=2", "outcome": "inactive"},
      {"smiles": "CCOC(=O)CCC(=O)N1CCOCCN(C(=O)CCC(=O)OCC)CCOCC1", "outcome": "inactive"},
      {"smiles": "Cc1ccc(N=Cc2nc(-c3ccc(C)cc3)oc2O)cc1", "outcome": "inactive"},
      {"smiles": "CC(C)(C)NC(=O)CSc1nnc(-c2ccccn2)n1Cc1ccccc1", "outcome": "inactive"},
      {"smiles": "COc1ccc(CNC(=O)c2c(-c3cc(Cl)c(OC)c(Cl)c3)noc2C)cc1", "outcome": "inactive"},
      {"smiles": "OCCCNc1ncnc2c1[nH]c1ccccc12", "outcome": "inactive"},
      {"smiles": "CC(=O)Nc1cccc(-c2cc(-c3c(Cl)cccc3Cl)no2)c1", "outcome": "inactive"},
      {"smiles": "O=C(CCn1nc(-c2ccccc2)ccc1=O)N1CCCC1", "outcome": "inactive"},
      {"smiles": "CN1CCN(S(=O)(=O)c2ccc(NC(=S)NC(=O)c3ccc(Cl)cc3)cc2)CC1", "outcome": "inactive"},
      {"smiles": "Cc1cccc(OCCCC(=O)NC(C)c2ccccc2)c1", "note": "(configuration not stated)", "outcome": "inactive"},
      {"smiles": "CCn1c(=O)cc(N2CCC3(CC2)OCCO3)[nH]c1=O", "outcome": "inactive"},
      {"smiles": "Cn1cc(Cl)c(C(=O)Nc2nc3ccccc3s2)n1", "outcome": "inactive"},
      {"smiles": "CCC(C)(c1nnnn1-c1c(C)cccc1C)N(N=O)c1ccccc1Cl", "note": "(configuration not stated)", "outcome": "inactive"},
      {"smiles": "CSCCC(NS(=O)(=O)c1ccc2c(c1)oc(=O)n2C)C(=O)NC1CCCc2ccccc21", "note": "(configuration not stated)", "outcome": "inactive"},
      {"smiles": "COc1ccc(S(N)(=O)=O)cc1C(=O)OCC(=O)NC(C)(C#N)C1CC1", "note": "(configuration not stated)", "outcome": "inactive"},
      {"smiles": "O=c1cc(O)nc(SCc2ccccc2Cl)[nH]1", "outcome": "inactive"},
      {"smiles": "CSc1nc(N)c(C#N)c(-c2ccccc2Cl)c1C#N", "outcome": "inactive"},
      {"smiles": "COc1ccc(C2(O)CCN(Cc3nnnn3Cc3ccc(F)cc3)CC2)cc1", "outcome": "inactive"},
      {"smiles": "CC(C)(C)NCCCCOc1ccc(F)cc1", "outcome": "inactive"},
      {"smiles": "CCOc1ccc(NC(=O)c2ccccc2NS(C)(=O)=O)cc1", "outcome": "inactive"},
      {"smiles": "Cc1c(O)nc(SCC(=O)Nc2ccc3c4c(cccc24)CC3)n(-c2ccc(F)cc2)c1=O", "outcome": "inactive"},
      {"smiles": "CCOc1ccc(NC(=O)Cn2cncc2-c2ccc([N+](=O)[O-])cc2)cc1", "outcome": "inactive"},
      {"smiles": "Cc1cc(C)nc(N2N=C(C(C)(C)C)CC2=O)n1", "outcome": "inactive"},
      {"smiles": "COc1cc2cc(C(c3nnnn3C3CCCC3)N(C)C3CCCCC3)c(=O)[nH]c2cc1OC", "note": "(configuration not stated)", "outcome": "inactive"},
      {"smiles": "COCCn1nnnc1C(c1cc2ccc(C)cc2[nH]c1=O)N(Cc1ccco1)Cc1cccs1", "note": "(configuration not stated)", "outcome": "inactive"},
      {"smiles": "CCCN(CC(=O)Nc1ccccc1OC)C(=O)CSc1ccc(Br)cc1C", "outcome": "inactive"},
      {"smiles": "CCN(CC)S(=O)(=O)c1ccc(NC(=O)CSc2nnc(-c3cccc(OC)c3)n2C)cc1", "outcome": "inactive"},
      {"smiles": "CSc1nc(C)cc(SCC(=O)Nc2ccccc2)n1", "outcome": "inactive"},
      {"smiles": "COc1ccc(NC(=O)CSc2nc(C)cc(C)n2)cc1", "outcome": "inactive"},
      {"smiles": "COc1cccc(NC(=O)CSc2nnnn2C(C)C)c1", "outcome": "inactive"},
      {"smiles": "CC(=O)Nc1c(O)nc(SCC(=O)Nc2ccc(C(C)=O)cc2)[nH]c1=O", "outcome": "inactive"},
      {"smiles": "COc1ccc(NC(=O)CSc2nnc(C)n2Cc2ccccc2)cc1", "outcome": "inactive"},
      {"smiles": "Cc1ccc[n+](CC(=O)c2cc3ccccc3oc2=O)c1", "outcome": "inactive"},
      {"smiles": "CCCc1nc(SCc2cccnc2)c2c(=O)n(C)c(=O)n(C)c2n1", "outcome": "inactive"},
      {"smiles": "O=C(NCc1ccc2c(c1)OCO2)C1CCCN1C(=O)Nc1ccccc1", "note": "(configuration not stated)", "outcome": "inactive"},
      {"smiles": "CCn1c(=O)oc2cc(NC(=O)CCl)ccc21", "outcome": "inactive"},
      {"smiles": "COC(=O)Cn1ncn2c(cc3oc(C)cc32)c1=O", "outcome": "inactive"},
      {"smiles": "O=C(Cn1c(/C=C/c2ccccc2)nc2ccccc21)Nc1ccc(F)cc1", "outcome": "inactive"},
      {"smiles": "O=C(Nc1ccc2nc(-c3ccccc3)[nH]c2c1)c1cccs1", "outcome": "inactive"},
      {"smiles": "CC(C)OCCCNC(=O)c1cccs1", "outcome": "inactive"},
      {"smiles": "Cc1ccnc(NS(=O)(=O)c2ccc(NC(=O)Cc3cccs3)cc2)n1", "outcome": "inactive"},
      {"smiles": "CCCCN(CCCC)S(=O)(=O)c1ccc(NC(=O)Cc2cccs2)cc1", "outcome": "inactive"},
      {"smiles": "CN(Cc1cn(C)nc1-c1cccc(Cl)c1)Cc1nccn1C", "outcome": "inactive"},
      {"smiles": "N#Cc1nc(Cc2ccccc2)oc1NCCCn1ccnc1", "outcome": "inactive"},
      {"smiles": "O=C(COc1ccc(F)cc1)Nc1ccc(-n2cnnn2)cc1", "outcome": "inactive"},
      {"smiles": "CCOC(=O)C1CCN(C(=O)C2CCN(c3nc4ccc(OC)cc4s3)CC2)CC1", "outcome": "inactive"},
      {"smiles": "Cn1c(CN2CCCC2)nc2cc(NC(=O)Nc3ccccc3)ccc21", "outcome": "inactive"},
      {"smiles": "CCOC(=O)C1CCCN(CCC(=O)Nc2ccc3c(c2)CCC3)C1", "note": "(configuration not stated)", "outcome": "inactive"},
      {"smiles": "O=C(Nc1ccc2c(c1)OCCO2)N1CCN(c2ccccc2)CC1", "outcome": "inactive"},
      {"smiles": "C/C(=C/C(=O)NCc1ccccc1)C(=O)O", "outcome": "inactive"},
      {"smiles": "CN(C)c1ccc(N/C=C/C(=O)c2ccco2)cc1", "outcome": "inactive"},
      {"smiles": "O=C(Nc1ccccc1C(F)(F)F)c1cc(-c2ccc(O)cc2)on1", "outcome": "inactive"},
      {"smiles": "O=C(CN(C(=O)CCNC(=O)c1ccco1)c1ccccc1)NC1CCCC1", "outcome": "inactive"},
      {"smiles": "COc1ccc(/C=C/C2=NC(=C\\N(C)C)/C(=O)O2)cc1", "outcome": "inactive"},
      {"smiles": "Nc1nnc(CC2=CCCCC2)s1", "outcome": "inactive"},
      {"smiles": "CCOc1ccc(/C=C2\\NC(=S)NC2=O)cc1", "outcome": "inactive"},
      {"smiles": "O=C(Cn1[nH]c(=O)c2ccccc2c1=O)OCC(=O)N(Cc1ccccc1)Cc1ccccc1", "outcome": "inactive"},
      {"smiles": "CC(C)Cc1ccc(C(C)C(=N)N)cc1", "note": "(configuration not stated)", "outcome": "inactive"}
    ]}
  ]
}
